# Inconclusive results are not listed. Where a call stands in place of a potency, no number is given. Values without a mark were called inactive. Calls of active or inactive are those of the source. Unless noted, calls come from the whole dose curve; as a rule, active = well fitted curve in the direction sought with a large enough effect in the repeat runs; inconclusive = weak or mixed curves; inactive = no such curve, though single readings can be large; an effect the other way counts as inactive or inconclusive.
# What was measured:
# [1] = qHTS assay to identify small molecule antagonists of the thyroid receptor (TR) signaling pathway - cell viability counter screen (AID 743064); note: nearly all actives have a fitted effect of over 50% in size; note: potency is the fitted concentration of half-maximal effect
# Summary of the method: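 GH3.TRE-Luc rat pituitary cells carrying a TRE-luciferase reporter were treated with compound plus 1 nM T3 (final) for 23.5 h at 37 °C. Viability was then read in the same wells by CellTiter-Fluor fluorescence after a further 30 min.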
# [2] = qHTS assay to identify small molecule antagonists of the thyroid receptor (TR) signaling pathway (AID 743065); note: nearly all actives have a fitted effect of over 55% in size; note: potency is the fitted concentration of half-maximal effect; for activity, negative = inhibition: series mostly up to about 70 µM
# Summary of the method: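 Antagonism measured as loss of luciferase signal in GH3 cells stably carrying a TRE-luciferase reporter, co-treated with compound and T3 (1 nM final) for 23.5 h at 37 C. Viability was read in the same well by CellTiter-Fluor.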
# [3] = test system: thyroid hormone receptor (rat, GH3 cells); assay: qHTS assay to identify small molecule agonists of the thyroid receptor (TR) signaling pathway (AID 743066; calls by dose curve)
# [4] = qHTS assay to identify small molecule antagonists of the estrogen receptor alpha (ER-alpha) signaling pathway - cell viability counter screen (AID 743074; calls by dose curve;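 note: HEK293 cells carrying ER-alpha-UAS-bla reporter stimulated with 17beta-estradiol; nearly all actives have a fitted effect of over 45% in size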)
# [5] = target: Estrogen receptor (Homo sapiens) (UniProt P03372); assay: qHTS assay to identify small molecule agonists of the estrogen receptor alpha (ER-alpha) signaling pathway (AID 743075; calls by dose curve)
# [6] = target: Estrogen receptor (Homo sapiens) (UniProt P03372); assay: qHTS assay to identify small molecule agonists of the estrogen receptor alpha (ER-alpha) signaling pathway using the BG1 cell line (AID 743079); note: nearly all actives have a fitted effect of over 20% in size
# [7] = target: Aromatase (Homo sapiens) (UniProt P11511); assay: qHTS assay to identify aromatase inhibitors (AID 743083); note: series mostly up to about 70 µM; nearly all actives have a fitted effect of over 55% in size
# [8] = qHTS assay to identify small molecule antagonists of the estrogen receptor alpha (ER-alpha) signaling pathway using the BG1 cell line - cell viability counter screen (AID 743081);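 note: compound given together with 17beta-estradiol as the ER stimulus; series mostly up to about 70 µM; nearly all actives have a fitted effect of over 45% in size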
# [9] = target: Estrogen receptor (Homo sapiens) (UniProt P03372); assay: qHTS assay to identify small molecule antagonists of the estrogen receptor alpha (ER-alpha) signaling pathway (AID 743069; active = well fitted curve in the direction sought with a large enough effect in the signal ratio in the repeat runs, not every such curve was filed as active; the % refers to the signal ratio)
# Summary of the method: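 Compound effects are measured against 17beta-estradiol stimulation in HEK293 cells with a UAS-controlled beta-lactamase reporter for ER-alpha. Exposure lasts 18 hr at 37C; LiveBLAzer B/G FRET substrate follows for 2 hr at room temperature.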
# [10] = qHTS assay to identify small molecule antagonists of the estrogen receptor alpha (ER-alpha) signaling pathway using the BG1 cell line (AID 743080; calls by dose curve;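 note: BG1 cells stimulated with 17beta-estradiol alongside compound; series mostly up to about 70 µM; nearly all actives have a fitted effect of over 25% in size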)
# Summary of the method: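 Endogenous full-length ER-alpha in BG1-Luc-4E2 cells drives a stably integrated 4×ERE luciferase gene; compounds were tested against 17beta-estradiol over 21.5 h, with luminescence and multiplexed viability fluorescence recorded.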
# Estrogen receptor (Homo sapiens), sequence (P03372 whole entry, looked up): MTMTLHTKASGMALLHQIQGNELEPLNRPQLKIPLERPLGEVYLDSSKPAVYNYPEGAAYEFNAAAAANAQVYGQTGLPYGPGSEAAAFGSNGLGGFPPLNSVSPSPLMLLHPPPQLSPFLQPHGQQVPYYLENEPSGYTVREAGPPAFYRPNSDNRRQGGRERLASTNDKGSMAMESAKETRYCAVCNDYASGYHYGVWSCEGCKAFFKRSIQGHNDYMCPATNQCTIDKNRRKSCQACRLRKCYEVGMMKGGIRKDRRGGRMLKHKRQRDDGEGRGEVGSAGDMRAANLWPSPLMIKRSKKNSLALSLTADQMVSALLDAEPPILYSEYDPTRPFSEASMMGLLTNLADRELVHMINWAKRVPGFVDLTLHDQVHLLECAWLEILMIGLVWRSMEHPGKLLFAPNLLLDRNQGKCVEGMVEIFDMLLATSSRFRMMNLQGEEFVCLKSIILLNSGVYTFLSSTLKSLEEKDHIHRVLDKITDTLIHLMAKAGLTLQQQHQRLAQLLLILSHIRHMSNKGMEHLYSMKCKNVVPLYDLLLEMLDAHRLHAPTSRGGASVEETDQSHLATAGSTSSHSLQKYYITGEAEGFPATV
# Aromatase (Homo sapiens), sequence (P11511 whole entry, looked up): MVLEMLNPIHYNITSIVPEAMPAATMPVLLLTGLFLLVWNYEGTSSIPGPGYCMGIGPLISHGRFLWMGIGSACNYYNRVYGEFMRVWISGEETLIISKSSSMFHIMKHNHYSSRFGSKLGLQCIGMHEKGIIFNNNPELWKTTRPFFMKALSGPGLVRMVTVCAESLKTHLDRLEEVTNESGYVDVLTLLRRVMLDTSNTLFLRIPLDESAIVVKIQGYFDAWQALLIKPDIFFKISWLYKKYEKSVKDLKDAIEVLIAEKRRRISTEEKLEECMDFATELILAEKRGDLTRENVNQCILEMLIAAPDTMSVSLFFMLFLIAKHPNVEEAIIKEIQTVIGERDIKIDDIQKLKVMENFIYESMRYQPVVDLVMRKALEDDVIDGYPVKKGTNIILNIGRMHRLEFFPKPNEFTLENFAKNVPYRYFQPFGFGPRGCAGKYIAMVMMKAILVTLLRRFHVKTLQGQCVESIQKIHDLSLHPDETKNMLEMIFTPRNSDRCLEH
smiles,measurement,setting,value
O=C1c2cccc3c2[C@H](CCC3)CN1[C@@H]1CN2CCC1CC2,Potency,[1],23.7 µM (active)
same,Potency,[2],18.8 µM (active)
same,outcome,[3],inactive
same,outcome,[4],inactive
same,outcome,[5],inactive
same,Potency,[6],inactive
same,Potency,[7],inactive
N#Cc1ccc(C(=O)O)cc1,Potency,[1],inactive
same,Potency,[2],inactive
same,outcome,[3],inactive
same,outcome,[4],inactive
same,outcome,[8],inactive
same,Potency,[7],inactive
C[Si](C)=O,"activity change, negative = cytotoxic",[1],-4.47% [at 8.44 µM]
same,"activity, negative = inhibition",[2],0.0327% [at 8.44 µM]
same,activation,[3],0.231% [at 8.08 µM]
same,"activity, negative = cytotoxicity",[4],5.35% [at 6.72 µM]
same,"activity change, negative = cytotoxicity",[8],-7.83% [at 8.47 µM]
same,"activity, negative = inhibition",[7],11% [at 8.47 µM]
BrCc1cccc(Oc2ccccc2)c1,Potency,[1],inactive
same,Potency,[2],inactive
same,outcome,[3],inactive
same,outcome,[4],inactive
same,outcome,[8],inactive
same,Potency,[7],inactive
c1ccc2c(c1)ccc1c3ccccc3ccc21,Potency,[1],inactive
same,Potency,[2],inactive
same,outcome,[3],inactive
same,outcome,[4],inactive
same,outcome,[8],inactive
same,Potency,[7],inactive
CCCCCOC(=O)CCC,Potency,[1],inactive
same,Potency,[2],inactive
same,outcome,[3],inactive
same,outcome,[4],inactive
same,outcome,[8],inactive
same,Potency,[7],inactive
CC(C)CC(C)CC(C)CC(C)COC(=O)c1ccccc1C(=O)OCC(C)CC(C)CC(C)CC(C)C (configuration not stated),Potency,[1],inactive
same,Potency,[2],inactive
same,outcome,[3],inactive
same,outcome,[4],inactive
same,outcome,[8],inactive
same,Potency,[7],inactive
Cc1cc2cc3c(C)cc(=O)oc3c(C)c2o1,Potency,[1],inactive
same,Potency,[2],inactive
same,outcome,[3],inactive
same,outcome,[4],inactive
same,outcome,[5],inactive
same,Potency,[6],inactive
same,outcome,[8],inactive
same,Potency,[7],inactive
CCCCCCCCCCl,Potency,[1],inactive
same,Potency,[2],inactive
same,outcome,[3],inactive
same,outcome,[4],inactive
same,outcome,[8],inactive
same,Potency,[7],inactive
CC(C)(C)OC(=O)c1ccc(O)cc1,Potency,[1],inactive
same,Potency,[2],inactive
same,outcome,[3],inactive
same,outcome,[4],inactive
same,outcome,[8],inactive
same,Potency,[7],inactive
O=C(NCC(O)CO)c1c(I)c(C(=O)NCC(O)CO)c(I)c(N(CCO)C(=O)CO)c1I (configuration not stated),Potency,[1],inactive
same,Potency,[2],inactive
same,outcome,[3],inactive
same,outcome,[4],inactive
same,outcome,[8],inactive
Nc1nnc(-c2cccc(Cl)c2Cl)c(N)n1,Potency,[1],inactive
same,Potency,[2],inactive
same,outcome,[3],inactive
same,outcome,[4],inactive
same,outcome,[8],inactive
same,Potency,[7],inactive
O=S(=O)(O)CCN1CCN(CCO)CC1,Potency,[1],inactive
same,Potency,[2],inactive
same,outcome,[3],inactive
same,outcome,[4],inactive
same,outcome,[8],inactive
same,Potency,[7],inactive
CCC(C)(CCC(C)C)C(=O)O (configuration not stated),Potency,[1],inactive
same,Potency,[2],inactive
same,outcome,[3],inactive
same,outcome,[4],inactive
same,outcome,[8],inactive
CC(S)C(=O)NCC(=O)O (configuration not stated),Potency,[1],inactive
same,Potency,[2],inactive
same,outcome,[3],inactive
same,outcome,[4],inactive
same,outcome,[8],inactive
same,Potency,[7],inactive
C#CC(C)N(C)C(=O)Nc1ccc(Cl)cc1 (configuration not stated),Potency,[1],inactive
same,Potency,[2],inactive
same,outcome,[3],inactive
same,outcome,[4],inactive
same,outcome,[8],inactive
same,Potency,[7],inactive
CC/C=C\CC1=C(C)CCC1=O,Potency,[1],inactive
same,Potency,[2],inactive
same,outcome,[3],inactive
same,outcome,[4],inactive
same,outcome,[8],inactive
same,Potency,[7],inactive
CCCC/C=C\CCCCCCCCCC=O,Potency,[1],inactive
same,Potency,[2],inactive
same,outcome,[3],inactive
same,outcome,[4],inactive
same,outcome,[8],inactive
same,Potency,[7],inactive
O=C(O)c1cc(Br)c(O)c(Br)c1,Potency,[1],inactive
same,Potency,[2],inactive
same,outcome,[3],inactive
same,outcome,[4],inactive
same,outcome,[8],inactive
same,Potency,[7],inactive
OCCCCC(O)CO (configuration not stated),Potency,[1],inactive
same,Potency,[2],inactive
same,outcome,[4],inactive
same,outcome,[8],inactive
same,Potency,[7],inactive
O=C(c1ccc(O)cc1)c1ccc(O)c(O)c1O,Potency,[1],inactive
same,Potency,[2],inactive
same,outcome,[3],inactive
same,outcome,[8],inactive
same,Potency,[7],inactive
CCCC/C=C/C=C\C=O,Potency,[1],inactive
same,outcome,[3],inactive
same,outcome,[9],inactive
same,outcome,[4],inactive
same,outcome,[5],inactive
same,Potency,[6],inactive
same,Potency,[10],inactive
same,outcome,[8],inactive
same,Potency,[7],inactive
OC[C@H](Cc1cccc(O)c1)[C@H](CO)Cc1cccc(O)c1,Potency,[1],inactive
same,outcome,[3],inactive
same,outcome,[4],inactive
same,outcome,[8],inactive
same,Potency,[7],inactive
NCCN1CCOCC1,Potency,[1],inactive
same,Potency,[2],inactive
same,outcome,[3],inactive
same,outcome,[8],inactive
same,Potency,[7],inactive
CC(=O)N[C@@H](CCC(=O)O)C(=O)O,Potency,[1],inactive
same,Potency,[2],inactive
same,outcome,[3],inactive
same,outcome,[4],inactive
same,outcome,[8],inactive
same,Potency,[7],inactive
CC1(CO)CN(c2ccccc2)NC1=O (configuration not stated),Potency,[1],inactive
same,outcome,[3],inactive
same,outcome,[4],inactive
same,outcome,[8],inactive
same,Potency,[7],inactive
CN=C(NC#N)Nc1ccc(C2=NNC(=O)CC2C)cc1 (configuration not stated),Potency,[1],inactive
same,Potency,[2],inactive
same,outcome,[3],inactive
same,outcome,[4],inactive
same,outcome,[8],inactive
same,Potency,[7],inactive
COc1ccc(OC)c(Cl)c1,Potency,[1],inactive
same,Potency,[2],inactive
same,outcome,[3],inactive
same,outcome,[4],inactive
same,outcome,[8],inactive
same,Potency,[7],inactive
COCCOC(=O)C1=C(C)NC(C)=C(C(=O)OC(C)C)C1c1cccc([N+](=O)[O-])c1 (configuration not stated),Potency,[1],inactive
same,outcome,[3],inactive
same,outcome,[4],inactive
same,outcome,[5],inactive
same,Potency,[6],inactive
same,Potency,[10],inactive
same,outcome,[8],inactive
same,Potency,[7],inactive
Cc1cc(NC(=O)C2=C(O)c3ccccc3S(=O)(=O)N2C)no1,Potency,[1],inactive
same,Potency,[2],inactive
same,outcome,[3],inactive
same,outcome,[8],inactive
same,Potency,[7],inactive
COC(=O)CCc1ccc(OCC(O)CNC(C)C)cc1 (configuration not stated),Potency,[1],inactive
same,Potency,[2],inactive
same,outcome,[3],inactive
same,outcome,[4],inactive
same,outcome,[8],inactive
same,Potency,[7],inactive
N[C@@H](COP(=O)(O)O)C(=O)O,Potency,[1],inactive
same,Potency,[2],inactive
same,outcome,[3],inactive
same,outcome,[4],inactive
same,outcome,[8],inactive
same,Potency,[7],inactive

# Source: PubChem BioAssay (Tox21)
